The source of these data is PubChem BioAssay (NCATS).

Results filed as inconclusive are left out. Calls of active or inactive are those of the source. The call rests on the fitted dose curve; in most records, active means well fitted cell-killing curve with a large enough effect; inconclusive means small, poorly fitted or top-dose-only effect, or effect the other way; inactive means no such curve, though single readings can be large or run the other way.
Potency means the concentration at half of the fitted maximal effect.

The assay in a line: Quantitative High-Throughput drug screen in 47 multiple myeloma cell lines against the NCATS MIPE library collection: Karpas417_ECACC cell viability assay (AID 1918961). The settings on record: Karpas417 myeloma viability, CellTiter-Glo ATP luminescence, 48 h; viability (% of DMSO): at 45.8 µM (top of the series). From the text: PI: Beverly A. Mock Ph.D.
Laboratory of Cancer Biology and Genetics,
Center for Cancer Research, National Cancer Institute,
National Institute of Health, Bethesda, Maryland
Drug resistance and disease progression are common in multiple myeloma (MM) patients, underscoring the need for new therapeutic combinations. […] We hypothesized that effective combinations would reduce MYC expression and enhance p16 activity. […] These preclinical data identify potentially useful drug combinations for evaluation in drug-resistant MM and reveal potential mechanisms of combined drug sensitivity.
Described herein is the primary MIPE qHTS used to cherrypick compounds. Validated compounds were then further tested for potential synergistic activiy.
[1] Peat TJ, Gaikwad SM, Dubois W, Gyabaah-Kessie N, Zhang S, Gorjifard S, Phyo Z, Andres M, Hughitt VK, Simpson RM, Miller MA, Girvin AT, Taylor A, Williams D, D'Antonio N, Zhang Y, Rajagopalan A, Flietner E, Wilson K, Zhang X, Shinn P, Klumpp-Thomas C, McKnight C, Itkin Z, Chen L, Kazandijian D, Zhang J, Michalowski AM, Simmons JK, Keats J, Thomas CJ, Mock BA. Drug combinations identified by high-throughput screening promote cell cycle transition and upregulate Smad pathways in myeloma. Cancer Lett. 2023 Aug 1;568:216284. doi: 10.1016/j.canlet.2023.216284. Epub 2023 Jun 24. PMID: 37356470; PMCID: PMC10408729.
SEQUENCE No. (e.g., 1, 2, 3, etc.); […] (e.g., Cells, Incubation, Reagent, etc.); VALUE and DESCRIPTION.
1; Cells; 5 uL; white, solid bottom 1536-well Greiner assay plate.
2; Compounds; 23 nL; Kalypsis pin tool (Wako USA) equipped with a 1536-well pin head to transfer to the assay plates.
3; Incubation; 48 hours; 37C incubation.
4; Reagent;5uL; CellTiter Glo (Promega).
5; Detector; 425V; Luminescence; Viewlux PerkinElmer.
NOTES (numbers refer to Sequence numbers above)
1. The cell-based screening methods employed in this study were like those previously published. Briefly, the corresponding myeloma cell lines were screened in 1,536-well plates with 500 cells, 5-uL per well for inhibition of cell viability (assessed by measuring ATP levels with CellTiterGlo).
2. NCATS MIPE 4.0 library of approved and investigational drugs were added using the Kalypsis pin tool. Wells treated with DMSO only for 100% viability and media only wells for 0% viability were used as controls.
3. The assay plates were covered and incubated for 48 hours in a 37C, 5% CO2 incubator with controlled humidity.
4. After 48 hours, CellTilter-GloTM luminescent substrate mix (Promega) reagent was added to the assay plate and plates we incubated for 5 min at room temperature.
5. Signal was measured as median relative luminescence units on a ViewLux (PerkinElmer) multiplate reader.
[1] Heske CM, Davis MI, Baumgart JT, Wilson K, Gormally MV, Chen L, Zhang X, Ceribelli M, Duveau DY, Guha R, Ferrer M, Arnaldez FI, Ji J, Tran HL, Zhang Y, Mendoza A, Helman LJ, Thomas CJ. Matrix Screen Identifies Synergistic Combination of PARP Inhibitors and Nicotinamide Phosphoribosyltransferase (NAMPT) Inhibitors in Ewing Sarcoma. Clin Cancer Res. 2017 Dec 1;23(23):7301-7311. doi: 10.1158/1078-0432.CCR-17-1121. Epub 2017 Sep 12. PMID: 28899971; PMCID: PMC6636827.
As to `CN(C)CCc1ccc(O)cc1`, the “viability (% of DMSO)” value was 103% (inactive).
Consider `C[C@@H]1[C@@H](CC(C[C@H]2O[C@@H]3O[C@]4(C)CC[C@@H]5[C@H](C)CC[C@@H]([C@H]2C)[C@@]35OO4)C[S+](=O)([O-])c2ccc(COC(=O)N(C)C)cc2)O[C@@H]2O[C@]3(C)CC[C@H]4[C@H](C)CC[C@@H]1[C@@]24OO3` (stereo not given in full), for which the Potency is 132 nM (active).
Same read-out and setting: as for `CC(O)(CS(=O)(=O)c1ccc(F)cc1)C(=O)Nc1ccc(C#N)c(C(F)(F)F)c1` (stereo not given), the figure is 372 nM (active).
Same read-out and setting: then `CNC(=O)N1N=C(c2ccc(N)cc2)c2cc3c(cc2CC1C)OCO3` (stereo not given), with 1870 nM (active).
`CCCC(C)(COC(N)=O)COC(=O)NC(C)C` (stereo not given): the viability (% of DMSO) is 64.9% (active).
For `N[C@@H](Cc1ccc(N(CCCl)CCCl)cc1)C(=O)O`, the Potency is 2960 nM (active).
Take `CNCC(O)c1ccc(O)cc1` (stereo not given): the viability (% of DMSO) was 80.8% (active).
Still for that read-out and setting: as for `O=C1CC[C@@]2(O)[C@H]3Cc4ccc(O)c5c4[C@@]2(CCN3CC2CC2)[C@H]1O5`, the figure is 147% (inactive).
Turning to `CN(C)[C@@H]1C(=O)C(C(N)=O)=C(O)[C@@]2(O)C(=O)C3=C(O)c4c(O)cccc4[C@@](C)(O)[C@H]3C[C@@H]12`, the “viability (% of DMSO)” value is 121% (inactive).
Take `COC1(CS(=O)c2ccccc2)CCN(CCc2c[nH]c3ccc(F)cc23)CC1` (stereo not given): the “viability (% of DMSO)” value was 96.9% (inactive).
